# G9a block = G9a (human) methyltransferase inhibition; Potency, µM (doses to about 102 µM), without a hit: at the top dose activity, negative = inhibition, usual class: inhibitors; Q96KQ7; 350,000 tested, 8.8% active; G9a H3K9 monomethylation, AlphaScreen, 2 h; further: on the % scale 0 is the no-effect control and ±100 the full control effect; nearly all actives have a fitted effect of over 75% in size
# Target sequence (Q96KQ7 913-1193 limits assumed): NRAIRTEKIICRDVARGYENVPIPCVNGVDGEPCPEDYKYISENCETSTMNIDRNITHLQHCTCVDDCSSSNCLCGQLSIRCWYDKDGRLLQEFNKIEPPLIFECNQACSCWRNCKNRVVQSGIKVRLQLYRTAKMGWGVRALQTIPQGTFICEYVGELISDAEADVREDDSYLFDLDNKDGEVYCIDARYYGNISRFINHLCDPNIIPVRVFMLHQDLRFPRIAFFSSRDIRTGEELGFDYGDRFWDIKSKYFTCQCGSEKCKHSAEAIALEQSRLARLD
#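 Using a bead-based AlphaScreen, monomethylated H3K9 product from 2 h room-temperature reactions (G9a 20 nM, peptide 500 nM, SAM 20 uM) was detected with 0.5 ug/mL rabbit anti-H3K9me1 antibody.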
# BAZ2B block = BAZ2B (human) inhibition; AlphaScreen BAZ2B-H3K14Ac peptide displacement; Potency, µM (series often up to 114 µM), for the others: top-dose activity change, negative = inhibition, actives largely listed as inhibitors; 360,000 tested, 4.4% active; AID 504333; further: on the % scale 0 is the no-effect control and ±100 the full control effect; nearly all actives have a fitted effect of over 60% in size
#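 BAZ2B (50 nM) with biotin-H3(5-23)K14Ac peptide (50 nM) in PBS pH 7.4, 0.01% Tween-20, preformed 30 min, then compound 30 min at room temperature; top concentration 110uM. AlphaScreen streptavidin donor/nickel chelate acceptor beads (10 ug/mL final), 20 min dark, signal read.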
# Sfp PPTase inh = inhibitors of Bacillus subtilis Sfp phosphopantetheinyl transferase; Q9F4F7; Biochemical Sfp PPTase activity, qHTS; Potency, µM, without a hit: largest response in the series, negative = inhibition, most hits filed as inhibitors; 310,000 tested, 3.5% active; AID 1490;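 further: the enzyme is Sfp with the accession as filed and its product quenches rhodamine fluorescence; 0% = enzyme reaction without inhibitor and -100% = no enzyme wells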
#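 With Hepes-Na pH 7.6 buffer containing 10 mM MgCl2, Sfp (15 nM) modified BHQ-2-YbbR (12.5 uM) using rhodamine-CoA (5 uM). Two reads 30 minutes apart at 525/598 nm yielded each well's rate.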
# JMJD2A Tudor inh = blocks the human JMJD2A Tudor domain; O75164; AlphaScreen JMJD2A-Tudor / H3K4me3 peptide binding; 390,000 tested, 4.4% active; AID 504339; Potency, µM (top dose mostly 114 µM), for inactives: top-dose activity change, negative = inhibition, hits mostly inhibitors; further: on the % scale 0 is the no-effect control and ±100 the full control effect; nearly all actives have a fitted effect of over 50% in size
# HP1b chromo inh = inhibitors of HP1-beta chromodomain binding to methylated histone tails; P83916; Potency, µM (doses to about 114 µM), without a hit: top-dose activity change, negative = inhibition, actives largely listed as inhibitors; 390,000 tested, 0.56% active; AID 540317; AlphaScreen HP1-beta / biotin-H3K9me3 peptide binding; further: nearly all actives have a fitted effect of over 70% in size
# Target sequence (P83916 whole entry, looked up): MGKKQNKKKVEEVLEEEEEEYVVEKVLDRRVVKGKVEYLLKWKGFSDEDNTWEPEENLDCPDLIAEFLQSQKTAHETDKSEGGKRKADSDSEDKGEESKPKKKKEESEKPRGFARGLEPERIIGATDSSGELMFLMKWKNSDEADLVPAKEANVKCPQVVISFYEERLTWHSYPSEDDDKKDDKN
#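 Compound inhibition of the preformed complex between 50 nM HP1-beta and 50 nM biotinylated H3K9me3 peptide was read by AlphaScreen. Buffer was PBS pH 7.4 with 0.01% Tween-20. Incubations ran 30 min at room temperature, with 10 ug/mL donor/acceptor beads.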
# * marks the source's active call; other numbers are inactive results; ? = inconclusive; / = no result given; [ ] = dose if it differs, or a comment. An excerpt weighted towards active compounds, which were near 12% of everything screened. The call rests on the fitted dose curve; in most records, active means well fitted curve in the direction sought with a large enough effect; inconclusive means small, poorly fitted or top-dose-only effect, or another doubt; inactive means no such curve, though single readings can be large; an effect the other way counts as inactive or inconclusive. Potency means the concentration at half of the fitted maximal effect.
SMILES,G9a block,BAZ2B block,Sfp PPTase inh,JMJD2A Tudor inh,HP1b chromo inh
Nc1c(Cl)ncnc1N/N=C/c1cccnc1,40µM*,-23%,50µM*,?,10%
COCCN(C(=O)CSCC(=O)Nc1cccc(C)c1)c1c(N)n(Cc2ccccc2)c(=O)[nH]c1=O,11%[2.33 µM],10%,/,-1%,35%
N#Cc1nc(-c2ccc(Cl)cc2)oc1NCc1ccco1,-8%[12.7 µM],-31%,11%,-8%[11.4 µM],-31%
COc1ccc(NC(=S)NCCN2CCC(C)CC2)cc1Cl,11µM*,-6%,2.5µM*,-27%,-17%
COc1cccc(C(c2sc3nc(-c4ccco4)nn3c2O)N2CCC3(CC2)OCCO3)c1 (centres undefined),?,-18%,/,-19%,4%
CCCc1sc(N)nc1-c1ccc(Cl)cc1,45µM*,-37%,10%,-35%,-2%
C#CCOCCOCCOCCNc1nc(N2CCN(C(=O)CCCCCCCCCCNC(=O)Cn3cc(C[C@@H](C)O)nn3)CC2)nc(N2CCN(C(=O)CCCCCCCCCCNC(=O)[C@H](CCCCN)n3cc(CCCC(=O)O)nn3)CC2)n1,-24%[2.33 µM],-35%,/,?,7%
Cc1ccc(O)c(CNc2ccc(S(=O)(=O)Nc3nccs3)cc2)c1,?,?,15%,-23%,-6%
CCOC(=O)[C@H]1[C@H]2COc3ccc(OC)cc3[C@@H]2N2C(=O)CN(Cc3ccc(C)cc3)C(=O)[C@@]12C,6%[0.501 µM],-27%,/,-21%,19%
Cc1ccc(C(=O)NCC(=O)N(C)CC(=O)Nc2ccccc2Br)s1,35%[12.7 µM],-5%,/,-4%,38%
COc1ccc(NC(=O)CC(c2ccccc2)c2ccco2)cc1 (centres undefined),?,-35%,45µM*,-7%,15%
COC(=O)CSc1nc2ccccc2o1,8%[59 µM],-6%,7%,4%,14%
CCN(CC)CCNC(=O)c1ccc(NC(=O)c2ccc(Cl)c(S(=O)(=O)Nc3ccccc3OC)c2)cc1,50µM*,-28%,-9%,/,/
Cc1ccc(S(=O)(=O)Cn2nnnc2C(C(C)C)N2CCC(O)CC2)cc1 (centres undefined),9%,-4%,5%,-6%,51%
COC(=O)C1C(=O)C(C(=O)/C=C/c2ccccc2)C(=O)CC1(C)C (centres undefined),?,-37%,-1%,-28%,29%
COc1cccc(NC(=O)C(c2ccccc2)N2CCN(c3ccccn3)CC2)c1 (centres undefined),-1%[59 µM],-29%,10%,-30%,-7%
Nc1ccccc1SC1CC(=O)N(c2ccc3c(c2)OCO3)C1=O (centres undefined),0%,14%,7%,-5%,-4%
Cc1c(C)n(C)c2ccc(C(=O)NCCc3ccco3)cc12,/,35µM*,?,?,?
N#C/C(=C\c1cccs1)C(=O)c1ccccc1Cl,40µM*,?,28µM*,-15%,30%
COc1ccccc1CNCC(=O)Nc1ccc(C#N)cc1,5.6µM*,50µM*,-19%,?,-21%
Cc1ccccc1OCC(=O)OC(C)CN1CCN(C)CC1 (centres undefined),50µM*,?,-7%,?,6%
Cc1cc(C)c(S(=O)(=O)Nc2ccc(N(C)C)cc2)c(C)c1-n1cnnn1,3.5µM*,40µM*,-3%,?,-27%
Clc1ccc(-n2nnc(-c3nccs3)n2)cc1Cl,3.2µM*,-14%,40µM*,16µM*,-2%
O=C(COC(=O)c1ccccn1)Nc1cccc(Cl)c1Cl,50µM*,?,-2%,3%[57.1 µM],38%
COc1cc(CN(C(=O)Nc2ccccc2)c2ccccn2)cc(OC)c1OC,-5%[59 µM],-10%,/,-7%,26%
SMILES,G9a block,BAZ2B block,Sfp PPTase inh,JMJD2A Tudor inh,HP1b chromo inh
CN(C)CCCN(C(=O)c1ccc([N+](=O)[O-])s1)c1nc2cc3c(cc2s1)OCCO3,45µM*,?,2%,?,-22%
Cc1ccc(-c2nnc(Nc3ccccc3)c3ccccc23)cc1S(=O)(=O)NCC1CCCO1 (centres undefined),3%[0.501 µM],-2%,-8%,-1%,23%
COc1ccc(NC(=O)CSc2nnc(Cc3cccn3C)n2CCc2ccccc2)c(OC)c1,32%[0.501 µM],50µM*,-7%,?,-28%
COc1cc(C(=O)NCC(=O)N/N=C(\C)Cc2ccccc2)cc(OC)c1OC,11%,-20%,1%,-14%,39%
Cc1ccc(-c2ccc(CCC(=O)O)n2NC(N)=S)cc1,?,-11%,?,?,19%
O=C(O)C1CCNCC1,-15%[59 µM],/,/,/,/
COc1ccc(/C=c2/sc3nc(-c4ccccc4)c(-c4ccccc4)n3c2=O)cc1,14µM*,?,-16%,-22%,?
CN(C)c1ccc(NC(=O)c2sc(SCC(=O)Nc3ccc(Br)cc3)nc2N)cc1,22%[59 µM],-2%,21%,-2%,34%
CC(C)(c1ccccc1)c1ccc(OCCn2cnc3ccccc3c2=O)cc1,12%[12.7 µM],-3%,-7%,-3%,73%
Fc1ccccc1NC(=S)Nc1ccc(Br)cc1,-14%,-2%,-23%,-8%,13%
O=C1/C(=C\c2ccc(-c3ccccc3[N+](=O)[O-])o2)C(c2ccccc2)=NN1c1ccccc1,4µM*,6.3µM*,-2%,5.6µM*,7.9µM*
CCOC(=O)C(CC)Sc1ccc2nnc(CCNS(=O)(=O)c3ccc(C)cc3)n2n1 (centres undefined),0%[59 µM],-12%,/,5%,61%
COC(=O)c1cccc(OCC(O)Cn2cnc3cc(C)c(C)cc32)c1 (centres undefined),11%,-22%,89µM*,-15%,25%
Cn1cc(C(=O)N/N=C/C2=C(N3CCOCC3)C(=C\c3ccccc3)/CC2)ccc1=O,-9%[59 µM],-4%,-6%,-18%,14%
CCO[C@H]1OC(C(=O)O)=C[C@@H](c2csc3ccccc23)[C@@H]1CCCO,0%[59 µM],-9%,21%,-1%,38%
COc1ccccc1OCC(=O)N/N=C/c1cccc2cccnc12,/,35µM*,5%,56µM*,29%
CC/C(=N\Nc1ccnc2cc(Cl)ccc12)c1ccc(O)cc1,28µM*,?,4%,?,-34%
O=C(O)CN1C(=O)/C(=C\c2cccc(OCc3ccc(F)cc3)c2)SC1=S,45µM*,?,-14%,?,-9%
CCOc1cc(/C=N/NC(=O)Cc2ccc(C(F)(F)F)cc2[N+](=O)[O-])ccc1O,?,-9%,20%,3%,13%
CCN(CC)CCCC1(CN)OCCc2ccccc21 (centres undefined),25µM*,-1%,9%,-3%,23%
O=C1CN(Cc2nc3cc(Cl)ccc3c(=O)[nH]2)CCN1,?,-17%,3%,2.5µM*,51%

# Screening data from PubChem BioAssay.
